Most compounds without a hit are left out; they make up all but 19% or so of the library.
IL1B secr inh: inhibitors of inflammasome signaling (IL-1 beta secretion). 360,000 tested, 4.7% active. THP-1 LPS/ATP IL-1B secretion, AlphaLISA, 16 h; hits give low values. activity change, % at 57.5 µM; in the data active = activity change below about -50%; inconclusive = mostly about -30% to -49%
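THP-1 cells pretreated 1 hr with compounds (up to 57.5 uM final), then stimulated with LPS (250 ng/mL final) plus ATP (1.25 mM final); secreted IL-1B measured by AlphaLISA after 16 hr, decreased signal indicating inhibition.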
DT40 TDP1 no CPT: qHTS for Inhibitors of human tyrosyl-DNA phosphodiesterase 1 (TDP1): qHTS in cells in absence of CPT; AID 686978, 2013; DT40 Tdp1-/- hTDP1 cells, no CPT, ATP luminescence, 48 h; Potency, µM (top dose mostly 46.2 µM), for the others: at the top dose activity change, negative = growth inhibition, hits mostly inhibitors; 420,000 tested, 15% active; note: potency is the fitted concentration of half-maximal effect; nearly all actives have a fitted effect of over 55% in size
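Cells were dispensed at 400 per well, compounds added by pin tool, plates incubated ≥48 hr at 37 °C, then CellTiter-Glo added for 30 min at room temperature before luminescence reading. Line: DT40 Tdp1-/- complemented with hTDP1; camptothecin omitted.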
HT1080NT lethal: kills 2HG-producing HT-1080-NT fibrosarcoma cells; Potency, µM (series often up to 46.1 µM), for the others: top-dose activity, negative = less viability, most hits filed as cytotoxic; 360,000 tested, 1.6% active; HT-1080-NT fibrosarcoma viability, CellTiter-Glo ATP luminescence, 48 h; AID 686970;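 note: NT is the 2HG producing partner of a matched IDH1 knockdown line; potency is the fitted concentration of half-maximal effect; 0% = DMSO-treated cells and -100% = media-only wells without cells; nearly all actives have a fitted effect of over 55% in size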
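Viability by CellTiter-Glo luminescence after 48 h compound exposure at 37C of HT-1080-NT cells (750/well, RPMI, 5% FBS). % activity scaled between DMSO wells and medium-only wells, then curve-fitted and categorized by curve class.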
TDP1 cell CPT: growth inhibition of DT40 Tdp1-/-;hTDP1 cells with camptothecin (screen for TDP1 inhibitors); chicken DT40 Tdp1-/-;hTDP1 cells + 20 nM CPT, ATP luminescence, 48 h; Potency, µM (series often up to 46.2 µM), for inactives: at the top dose activity change, negative = growth inhibition, actives largely listed as inhibitors; 420,000 tested, 12% active; note: potency is the fitted concentration of half-maximal effect; nearly all actives have a fitted effect of over 55% in size
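Cell growth measured by CellTiter-Glo luminescence after a minimum 48 h, 37 C compound exposure with 20 nM CPT in Tdp1-knockout DT40 cells stably expressing hTDP1, seeded 400/well; qHTS titration format.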
HT1080 IDH1KD tx: toxicity to HT-1080 IDH1 knockdown cells (counter line); AID 686971; Potency, µM (top dose mostly 46.1 µM), inactives show at the highest dose activity, negative = toxicity, hits mostly cytotoxic; HT-1080 IDH1 knockdown viability, ATP luminescence, 48 h; 360,000 tested, 2% active;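 note: potency is the fitted concentration of half-maximal effect; 0% = DMSO wells and -100% = cell-free medium wells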
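IDH1KD HT-1080 cells, 750/well, RPMI + 5% FBS; compound pinned after 2 h settling; 48 h, 37 °C; CellTiter-Glo luminescence; % activity normalised to DMSO and no-cell wells; curves fitted, classed by r2 and efficacy.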
* marks the source's active call; other numbers are inactive results; i = inactive; ? = inconclusive; / = no result given; [ ] = dose if it differs, or a comment. Unless noted, calls come from the whole dose curve; as a rule, active = well fitted curve in the direction sought with a large enough effect; inconclusive = small, poorly fitted or top-dose-only effect, or another doubt; inactive = no such curve, though single readings can be large; an effect the other way counts as inactive or inconclusive. Unless noted, % is set by controls: 0 for no effect and ±100 for the full control effect.

SMILES | IL1B secr inh | DT40 TDP1 no CPT | HT1080NT lethal | TDP1 cell CPT | HT1080 IDH1KD tx
Cc1cccc2nc(CNC(=O)CN3Cc4ccccc4OC(c4ccccc4F)C3)cn12 (configuration not stated) | / | -25.8% | / | 7.2%[9.04 µM] | /
O=C(Cn1nnc2ccccc21)Nc1ccc(Cl)cn1 | 0.0 | 5.1% | -4.2% | 0.2% | 9.2%
CCOC(=O)c1c(NC(C)=O)sc2c1CCCNC2=O | -8.1 | -11.8% | 1.1% | -21.6% | 0.5%[9.24 µM]
CC1CCc2sc(C(=O)OCC(=O)NCc3ccc(F)cc3)cc2C1 (configuration not stated) | 7.2 | 14.6µM* | ? | 20.6µM* | 20.6µM*
COc1cccc(NS(=O)(=O)c2ccc3[nH]c4c(c3c2)CCCCCC4)c1 | / | 20.6µM* | / | 16.4µM* | /
Cc1ccc(S(=O)(=O)CNC(=S)c2cccc(Cl)c2)cc1 | -9.3 | ? | 4.6% | -9.0% | -28.6%
CN(Cc1ccccc1)CC(O)CN(C)Cc1ccccc1 | -14.9 | -29.3% | -2.4% | ? | -1.6%
Cc1cccc(/C=C/c2onc(C)c2S(=O)(=O)N2CCC(C(=O)N3CCC(C)CC3)CC2)c1 | -21.8 | 18.4µM* | 24.0% | 18.4µM* | 9.2%
CN(C)Cc1c(C(=O)N/N=C/c2cccc(OCc3ccccc3)c2)nnn1-c1nonc1N | 10.8 | -6.2% | 9.1% | -27.0% | -5.4%
O=C(N1CCOCC1)N1CCN(c2nc(-c3ccc(F)cc3)cs2)CC1 | -15.3 | 16.4µM* | -25.1% | ? | -27.1%
COc1ccc(C)cc1NC(=O)CSc1nc2ccccc2nc1N1CCOCC1 | / | 23.1µM* | / | ? | /
CCCCc1ccc(NC(=S)NCCc2ccc(S(N)(=O)=O)cc2)cc1 | 10.8 | ? | -0.1% | -5.5% | -25.3%
CCCN(Cc1nnc(-c2ccccc2Cl)o1)C(=O)c1cccc(S(=O)(=O)N2CCOCC2)c1 | -28.6 | -21.7% | -3.4% | ? | -1.7%
COc1ccccc1C=NN=C(NN=Cc1ccccc1OC)NN=Cc1ccccc1OC | -81.6* | ? | ? | ? | ?
Cc1oc2ncn(CC(C)C)c(=O)c2c1C(=O)N(Cc1ccccc1)C(C)C | / | ? | / | -23.3% | /
COC(=O)/C=C1\SC(=NC(=O)c2cccc(Cl)c2)NC1=O | -9.8 | ? | 26.3% | 20.6µM* | 20.3%
Cc1cc(S(=O)(=O)Nc2ccc(C(=O)NCCCN3CCCC3=O)cc2)ccc1F | 9.7 | -1.8% | 0.8% | 3.9% | -5.1%
CCCCNC(=O)C1(C)CCCCCN1Cc1cc2ccccc2o1 (configuration not stated) | -25.8 | ? | ? | 18.4µM* | ?
COc1ccc(NC(=O)c2cc3c(-c4ccccc4F)nn(C)c3s2)c(OC)c1 | / | 10.3µM* | / | 10.3µM* | /
CCOc1cc(CNS(=O)(=O)c2ccc3c(c2)C(C)(C)C(=O)N3)cc(OCC)c1OCC | / | -27.7% | / | -14.3% | /
CCOC(=O)C(=CNc1cc(C)ccc1C)C(=O)OCC | -23.6 | 16.4µM* | 1.2% | ? | 13.7%
CCN(CC)c1ccc(NC(=O)C2CCCN(S(=O)(=O)c3cccnc3)C2)c(C)c1 (configuration not stated) | 38.6 | 10.3µM* | -4.8% | 14.6µM* | -7.3%
COc1ccc(N(CC(=O)NCCSc2ccccn2)S(=O)(=O)c2ccccc2)cc1OC | 29.4 | ? | -13.6% | -12.8% | -9.9%
Cn1c(SCc2cccc(Br)c2)nnc1-c1ccncc1 | 5.3 | -4.1% | -0.8% | -0.6% | -9.5%
COc1ccccc1CNc1nc2ccccc2c2nc(-c3cccc(C)c3)nn12 | / | -8.7% | / | -14.0% | /
SMILES | IL1B secr inh | DT40 TDP1 no CPT | HT1080NT lethal | TDP1 cell CPT | HT1080 IDH1KD tx
COc1cc(/C=N/NC(=O)c2ccccn2)ccc1OC(=O)c1ccccc1Br | i | ? | -9.8% | ? | ?
Cc1ccc(-c2nnc(N3CCOCC3)c3ccccc23)cc1S(N)(=O)=O | 74.8 | -1.5% | -9.1% | -12.8% | -5.6%
CCOC(=O)c1cnc2c(ccc3ccccc32)c1Nc1cccc(OC)c1 | / | 25.9µM* | / | ? | /
Cc1ccc(S(=O)(=O)N(CC(=O)Nc2cccc([N+](=O)[O-])c2)C(=O)N2CCN(C)CC2)cc1 | -8.4 | -7.5% | -3.2% | 0.9% | 0.4%
O=C(c1cnccn1)N1CCC2(CCCN(Cc3nccs3)C2)CC1 | / | -7.0% | / | -0.5% | /
CC(C)(C)c1ccc(C(=O)C2CCCN(C(=O)C3CCOCC3)C2)cc1 (configuration not stated) | 26.4 | 16.4µM* | -1.1% | ? | 18.2%
CCC(=O)N1CCc2cc(S(=O)(=O)Nc3ccccc3C)ccc21 | -17.9 | ? | 4.1% | -25.1% | 8.3%
O=C1N[C@@H](Cc2ccccc2)C(=O)N2[C@H]1C[C@]1(Br)c3ccccc3N(S(=O)(=O)c3ccc(F)cc3)[C@H]21 | -2.4 | ? | -1.3% | 18.4µM* | 1.9%
O=C(NC(NC(=S)Nc1c(Cl)cccc1Cl)C(Cl)(Cl)Cl)c1cccc([N+](=O)[O-])c1 (configuration not stated) | -26.5 | 11.6µM* | ? | 20.6µM* | ?
CC1=NN2C(=N)/C(=C\c3cc(C)n(Cc4ccccc4)c3C)C(=O)N=C2S1 | -5.6 | 25.9µM* | -4.5% | -7.4% | -1.9%
COc1ccc(-c2cn(-c3ccccc3)nc2CO)cc1 | -10.8 | -22.4% | -6.8% | ? | -14.9%
COC(=O)/C(=C\c1ccc([N+](=O)[O-])o1)NC(=O)c1ccccc1 | 5.5 | 11.2µM* | ? | 14.1µM* | -14.3%
CCOc1ccc(CN(C)CC(O)COC(c2ccc(OC)cc2)c2ccc(OC)cc2)cc1 (configuration not stated) | -58.7* | 18.4µM* | 16.4µM* | ? | ?
C=CCN=c1scc(C)n1/N=C/c1ccc(O)c(O)c1 | 44.1 | 7.31µM* | -14.2% | 16.4µM* | -21.2%
Cc1nn2c(N3CCN(C4CCCC4)CC3)cc(C(C)(C)C)nc2c1-c1ccccc1 | 7.2 | -9.4% | 10.9% | -14.8% | 0.6%
O=C(N/N=C/c1ccc2c(c1)OCO2)c1cc(-c2ccco2)nc2ccccc12 | 20.2 | 7.31µM* | 4.11µM* | 9.2µM* | 3.66µM*
Cc1ccc(-c2[nH]nc(N)c2N=Nc2ccccc2C)cc1 | ? | ? | ? | ? | 18.4µM*

Compound activity (PubChem BioAssay)
